Source: PubChem BioAssay (several laboratories)
Sampled rows, rich in hits. Any-hit rate of the full collection: about 1.7%.
RecA intein inh – Mtb RecA intein splicing inhibitors, primary screen, biochemical, fluorescence, HTS; cell-free RecA intein splicing; inhibition, % (concentration not given with the values); hit rate 0.75% among 290,000; in the data active means inhibition above about 30%; inconclusive means no clear call, values can overlap the other calls
Target sequence (P9WHJ3 whole entry, looked up): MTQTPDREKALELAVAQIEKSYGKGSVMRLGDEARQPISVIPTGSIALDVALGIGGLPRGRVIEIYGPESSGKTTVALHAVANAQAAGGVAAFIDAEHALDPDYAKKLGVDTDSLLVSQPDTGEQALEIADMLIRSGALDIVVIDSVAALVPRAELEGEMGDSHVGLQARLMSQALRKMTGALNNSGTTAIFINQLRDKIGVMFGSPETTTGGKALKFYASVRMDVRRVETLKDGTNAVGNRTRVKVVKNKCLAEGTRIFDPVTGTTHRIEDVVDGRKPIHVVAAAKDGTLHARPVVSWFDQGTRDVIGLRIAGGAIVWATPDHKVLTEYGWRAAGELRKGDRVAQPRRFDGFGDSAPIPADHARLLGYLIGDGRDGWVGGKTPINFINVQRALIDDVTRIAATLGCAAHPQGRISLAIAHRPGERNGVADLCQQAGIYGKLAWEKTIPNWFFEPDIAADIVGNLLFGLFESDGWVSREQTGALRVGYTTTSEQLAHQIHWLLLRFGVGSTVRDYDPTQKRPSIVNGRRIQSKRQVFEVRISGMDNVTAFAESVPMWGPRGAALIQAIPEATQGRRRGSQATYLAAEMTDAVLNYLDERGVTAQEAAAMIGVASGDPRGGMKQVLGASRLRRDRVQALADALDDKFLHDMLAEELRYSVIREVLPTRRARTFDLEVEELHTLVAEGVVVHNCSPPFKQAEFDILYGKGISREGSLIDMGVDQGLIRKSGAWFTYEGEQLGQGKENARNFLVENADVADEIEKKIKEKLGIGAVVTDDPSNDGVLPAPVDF
Mtb hypoxia rep – PubChem AID 1159583; M. tuberculosis hypoxia-regulated fluorescent reporter, fluorescence; fluorescence inhibition, % (concentration not given with the values); hit rate 0.1% among 300,000; in the data active means fluorescence inhibition mostly above about 23%, no sharp cut-off; inactive means mostly below about 17%
Mtb bLac sens – beta-lactam sensitization of Mtb H37Rv, H37Rv; M. tuberculosis H37Rv growth with meropenem, percent inhibition; inhibition, % at 25 µM; hit rate 0.27% among 330,000; call rule not given here;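 further: growth measured after seven days incubation then overnight dye step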
CCHF vOTU inh-1 – CCHFV vOTU protease inhibitors, primary screen, biochemical, Pep-AMC substrate, fluorescence; hit rate 0.55% among 370,000; inhibition, % at 11.5 µM; AID 651958, 2012; Crimean-Congo hemorrhagic fever virus L polyprotein viral ovarian tumor (vOTU) protease …
PfHsp40 rescue – rescue of yeast from PfHsp40 toxicity, primary screen, S. cerevisiae, ATP luminescence. S. cerevisiae expressing PfHsp40, growth rescue. growth rescue, % at 12.5 µM. hit rate 0.68% among 340,000; in the data active means growth rescue above about 28%, passing the limit was not always enough; inconclusive means no clear call, values can overlap the other calls;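 further: yeast W303a lacking pdr1 and pdr3 grown in galactose medium; growth measured after three days at 30 °C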
CCHF vOTU inh-2 – CCHFV vOTU protease inhibitors, confirmation, biochemical, Pep-AMC substrate, fluorescence. shares compounds with CCHF vOTU inh-1. hit rate 17% among 1,900. Recombinant CCHFV vOTU. AID 686976, 2013. inhibition, % at 11.5 µM
Each line names hits and unclear results; the compound was inactive in the other large screens (follow-up assays come after a bar, where shown). Unless noted, no stated cut-off is given here; in the data, active means inhibition above about 30%; inactive means the rest.

NC(=O)NN=Cc1ccc(-c2cccc(C(F)(F)F)c2)o1	none (no result: RecA intein inh, Mtb bLac sens, CCHF vOTU inh-1, PfHsp40 rescue)
O=C1C(Cl)=C(N2CCN(Cc3ccccc3)CC2)C(=O)N1c1ccccc1	none
COc1ccc(C(C(=O)NC2CCCCC2)N(C(=O)CCl)c2ccc(OC)cc2)cc1 (stereo unspecified)	none (no result: CCHF vOTU inh-1)
Cc1cccc(C)c1NC(=O)C1(C)CSCC(=O)N1CCOc1ccccc1 (stereo unspecified)	CCHF vOTU inh-1 30.6 (no result: RecA intein inh, Mtb hypoxia rep, Mtb bLac sens, PfHsp40 rescue) | CCHF vOTU inh-2 inactive
CCOC(=O)/C=C(\C)Sc1cc(O)c2ccccc2c1O	CCHF vOTU inh-1 111, PfHsp40 rescue inconclusive (no result: RecA intein inh, Mtb bLac sens) | CCHF vOTU inh-2 98
COc1ccc(CCNC(=O)CC(C)=NNC(=O)Cc2cccc3ccccc23)cc1OC	none (no result: RecA intein inh, Mtb bLac sens, CCHF vOTU inh-1, PfHsp40 rescue)
COc1ccc(C(=O)CC(=O)C(=O)Nc2cc(C)ccc2C)cc1	none
S=C(Nc1ccc2nsnc2c1)N1CCCCC1	CCHF vOTU inh-1 96.3 (no result: RecA intein inh) | CCHF vOTU inh-2 inactive
O=C(NN=Cc1ccc(N2CCOCC2)cc1)c1ccccn1	none (no result: RecA intein inh, Mtb bLac sens, CCHF vOTU inh-1, PfHsp40 rescue)
O=C(Nc1sc2c(c1C(=O)O)CCCCC2)c1ccccc1F	CCHF vOTU inh-1 36.5 | CCHF vOTU inh-2 inactive
Cc1ccc(C(=O)NC(=Cc2ccccc2)C(=O)NCC2CCCO2)cc1 (stereo unspecified)	none (no result: RecA intein inh, Mtb bLac sens, CCHF vOTU inh-1, PfHsp40 rescue)
Cc1ccc(NC(=S)NNc2ccc([N+](=O)[O-])cc2S(=O)(=O)Nc2ccccc2C(=O)O)cc1C	none
Cc1cc(C(=O)N/N=C/c2ccc([N+](=O)[O-])s2)c2ccccc2n1	CCHF vOTU inh-1 30.5 (no result: Mtb hypoxia rep) | CCHF vOTU inh-2 inactive
O=C(COC(=O)c1cc2ccccc2cc1O)Nc1ccccc1F	CCHF vOTU inh-1 30.9 (no result: RecA intein inh) | CCHF vOTU inh-2 inactive
COc1ccc(N2C(=O)c3ccccc3C2=O)cc1	none
CCCOC(=O)c1cc(-c2ccc(/C=C3/C(=O)N(C)C(=O)C(C#N)=C3C)o2)ccc1Cl	none (no result: RecA intein inh, CCHF vOTU inh-1)
CCC(=O)N(CCC(c1ccccc1)c1ccco1)Cc1cccs1 (stereo unspecified)	CCHF vOTU inh-1 33.8 | CCHF vOTU inh-2 inactive
CCOC(=O)c1cc2c(ccn2C)n1Cc1ccccc1C	CCHF vOTU inh-1 31 | CCHF vOTU inh-2 43
CC(O)C1CN=C(N)N1CCc1cc(C(F)(F)F)cc(C(F)(F)F)c1 (stereo unspecified)	none (no result: RecA intein inh, Mtb bLac sens, CCHF vOTU inh-1, PfHsp40 rescue)
Cc1[nH][nH]c(=O)c1C(c1ccc(-c2ccc(Cl)c(C(=O)O)c2)o1)c1c(C)[nH][nH]c1=O	none (no result: RecA intein inh, Mtb bLac sens)
CCOC(=O)N1CCN(C(=O)C[C@@H]2C[C@@]3(C(=O)OCC)CCCC=C3N(CCc3ccc(OC)c(OC)c3)C2=O)CC1	none (no result: RecA intein inh, Mtb hypoxia rep, Mtb bLac sens, PfHsp40 rescue)
CC(C)c1ccc(C(c2c(O)c3ccccc3oc2=O)c2c(O)c3ccccc3oc2=O)cc1	CCHF vOTU inh-1 37 (no result: RecA intein inh, Mtb hypoxia rep, Mtb bLac sens, PfHsp40 rescue) | CCHF vOTU inh-2 inactive
COc1cc(COC(=O)Oc2ccc(CNC(C)=O)cc2OC)c([N+](=O)[O-])cc1OC	CCHF vOTU inh-1 31 | CCHF vOTU inh-2 inactive
C#CCOCCOCCOCCNc1nc(N2CCN(C(=O)C(CCCCN)n3cc(C(N)CC(N)=O)nn3)CC2)nc(N2CCN(C(=O)C(C(C)O)n3cc(C(N)CCCCN)nn3)CC2)n1 (stereo unspecified)	none (no result: RecA intein inh, Mtb bLac sens, CCHF vOTU inh-1, PfHsp40 rescue)
CC(NC(=O)OCc1ccccc1)c1nnc(C(Cc2ccccc2)NC(=O)OC(C)(C)C)o1 (stereo unspecified)	none (no result: RecA intein inh, Mtb bLac sens, CCHF vOTU inh-1, PfHsp40 rescue)
CC(C)CNC(=O)C1(C)CCCCCN1Cc1ccccc1-c1ccccc1 (stereo unspecified)	CCHF vOTU inh-1 35 (no result: RecA intein inh, Mtb hypoxia rep, Mtb bLac sens, PfHsp40 rescue) | CCHF vOTU inh-2 inactive
CC(C)(C)CC(C)(C)NC(=O)Nc1cccc([N+](=O)[O-])c1	CCHF vOTU inh-1 38.9 | CCHF vOTU inh-2 inactive
CCOC(=O)c1cnc(Nc2ccccc2)nc1C(F)(F)F	CCHF vOTU inh-1 34 | CCHF vOTU inh-2 inactive
Cc1ccc(S(=O)(=O)Nc2ccc3ccccc3c2[N+](=O)[O-])cc1	CCHF vOTU inh-1 35, PfHsp40 rescue 408 (no result: RecA intein inh, Mtb bLac sens) | CCHF vOTU inh-2 inactive
FC(F)Oc1ccccc1C=NNc1nc2ccccc2o1	none (no result: RecA intein inh, Mtb bLac sens, CCHF vOTU inh-1, PfHsp40 rescue)
COc1ccc(C(=O)CC(=O)C(=O)NCCc2cccc(C)c2)cc1	CCHF vOTU inh-1 31 | CCHF vOTU inh-2 inactive
COc1cc([N+](=O)[O-])ccc1NC(=S)Nc1cccc(C(=O)O)c1	CCHF vOTU inh-1 31 | CCHF vOTU inh-2 inactive
COC(=O)CSc1[nH]c2ccc(Br)cc2c1[N+](=O)[O-]	Mtb hypoxia rep 37.3, CCHF vOTU inh-1 33.4 | CCHF vOTU inh-2 inactive
O=C(NNc1cccc(Cl)n1)Nc1ccc(Cl)cc1	CCHF vOTU inh-1 42 | CCHF vOTU inh-2 inactive
COc1cc(C=C2C(=O)c3ccccc3C2=O)cc(OC)c1OC	none (no result: RecA intein inh)
CC(C)OCCCNC1=C(Cl)C(=O)c2ccccc2C1=O	none (no result: RecA intein inh, PfHsp40 rescue)
CN(C)c1ccc(/C=C(/C#N)C(=O)NCc2ccccc2)o1	CCHF vOTU inh-1 31.9 | CCHF vOTU inh-2 inactive
CC1(C)OC(=O)C(=NNc2ccccc2[N+](=O)[O-])C(=O)O1	CCHF vOTU inh-1 30.2 | CCHF vOTU inh-2 inactive
COCCN1C(=O)CSCC1(C)C(=O)Nc1c(C)cccc1C (stereo unspecified)	none (no result: RecA intein inh, Mtb hypoxia rep, Mtb bLac sens, PfHsp40 rescue)
COCCCNC1=C(Cl)C(=O)c2ccccc2C1=O	none
CCCCCCCCN1C(=O)[C@H](CC(=O)N2CCSCC2)C[C@@]2(C(=O)OCC)CCCC=C12	CCHF vOTU inh-1 38.9 (no result: RecA intein inh, Mtb hypoxia rep, Mtb bLac sens, PfHsp40 rescue) | CCHF vOTU inh-2 inactive
O=C1C(Cl)=C(NCCc2ccccc2)C(=O)c2ccccc21	CCHF vOTU inh-1 83 (no result: RecA intein inh, Mtb bLac sens) | CCHF vOTU inh-2 33
O=C(Nc1sc2c(c1C(=O)O)CCCC2)c1ccc(F)cc1	none
CN(C)CCCNc1cc(O)c2ncccc2c1	CCHF vOTU inh-1 92 (no result: RecA intein inh) | CCHF vOTU inh-2 94
